Data from PubChem BioAssay AID588330 (National Center for Advancing Translational Sciences (NCATS), 2011).
Results filed as inconclusive are left out. The source made the active and inactive calls. Calls follow the shape of the dose curve; as a rule, active = well fitted inhibition curve with a large enough effect; inconclusive = small, poorly fitted or top-dose-only effect; inactive = flat fitted curve, though single readings scatter.

Tested on: 6-phosphofructokinase (Trypanosoma brucei)
Experiment: Confirmatory Assay to Find Inhibitors of T. brucei phosphofructokinase: High ATP
Conditions: T. brucei PFK, Kinase-Glo luminescence; series mostly up to 57.5 µM
Description: Various species of the protozoan family Trypanosomatidae are responsible for a range of serious human diseases in tropical and subtropical areas of the world. […] Many of the disorders caused by trypanosomatids are fatal if left untreated, but most currently used drugs are inefficient and toxic. […] Oxidative metabolism involving the mitochondrial tricarboxylic acid cycle and oxidative phosphorylation are repressed in these parasites, and recent RNA interference (RNAi) experiments have shown that even partial depletion of certain individual glycolytic enzymes can lead to the death of cultured parasites. One such glycolytic enzyme, phosphofructokinase (PFK), catalyzes the formation of fructose-1,6-bisphosphate (F1,6BP) and ADP from fructose-6-phosphate (F6P) and ATP, and in many metabolic circumstances makes an important contribution to the control of flux through the glycolytic pathway. As a specific glycolytic target, PFK is particularly attractive as it catalyzes the first irreversible step in glycolysis, and structural and kinetic studies have shown very substantial and essential differences from corresponding host enzymes, allowing for the discovery of parasite-selective inhibitors. A luminescent secondary assay was also performed that used luciferase-based nucleotide detection ([…]) similar to the qHTS, but that alternatively used saturating concentrations (10x Km concentrations) of ATP or F6P to determine if inhibitor potencies were shifted due to particular substrate competition. […] NIH Molecular Libraries Probe Production Network [MLPCN] NIH Chemical Genomics Center [NCGC] Grant: 1 R03 MH092153-01 PI Name: Malcolm Walkinshaw, University of Edinburgh
Substrate buffer was dispensed into white, solid 1536-well plates at 3 uL/well in 0.1M triethanolamine (TEA) buffer, pH 8.0, containing final concentrations of 5 mM MgCl2 and 0.01% Tween20. Standard substrate buffer contained 0.5mM fructose-6-phosphate (F6P) and 0.1mM ATP, high ATP substrate buffer contained 0.5mM fructose-6-phosphate (F6P) and 1mM ATP, high F6P substrate buffer contained 5mM fructose-6-phosphate (F6P) and 0.1mM ATP, and high ATP/F6P buffer contained 5mM fructose-6-phosphate (F6P) and 1mM ATP. Then, 23nl of compounds or DMSO were delivered to each well using a pin tool. One uL of T. brucei PFK (0.1M TEA, 0.01% Tween20, 0.1% bovine serum albumin (BSA) and 1.25nM PFK, final concentrations) was then dispensed, and plates were incubated at room temperature for 45 min. The luminescent detection reagent, Kinase-Glo Plus (Promega), was then added at 2ul/well and incubated for ten minutes at room temperature. The plates were measured on a ViewLux plate reader for luminescent signal using a clear filter with a one second exposure. The %Activity was determined from the corrected luminescence values. 1x (1.25nM) and 0x PFK enzyme controls (untreated) were included to normalize %Activity of identified inhibitors; 0x enzyme values corresponded to 100%Activity (full inhibition), while 1x PFK enzyme values were used to normalize 0% Activity (no inhibition).

Potency, active:
CN(C)c1cccc(NS(=O)(=O)c2ccc(NC(=O)Cc3ccc(Cl)c(Cl)c3)cc2)c1 23.1 µM, Cc1cc(NS(=O)(=O)c2ccc(NC(=O)Cc3ccc4ccccc4c3)cc2)no1 5.8 µM, O=C(Cc1ccc(Cl)c(Cl)c1)Nc1ccc(S(=O)(=O)Nc2ccon2)cc1 0.326 µM, Cc1cc(N(C)S(=O)(=O)c2ccc(NC(=O)Cc3ccc(Cl)c(Cl)c3)cc2)no1 3.26 µM, Cc1cc(NS(=O)(=O)c2ccc(NC(=O)Cc3ccc(C)c(C)c3)cc2)no1 18.3 µM, O=C(Cc1ccc(Cl)c(Cl)c1)Nc1ccc(S(=O)(=O)Nc2ccccc2)cc1 13 µM, Cc1cc(NS(=O)(=O)c2ccc(NC(=O)Cc3cccc(Cl)c3)cc2)no1 6.51 µM, Cc1cc(NS(=O)(=O)Cc2ccc(NC(=O)Cc3ccc(Cl)c(Cl)c3)cc2)no1 4.11 µM, O=C(Cc1ccc(Cl)c(Cl)c1)Nc1ccc(S(=O)(=O)Nc2cccc(O)c2)cc1 2.91 µM, O=C(Cc1ccc(Cl)c(Cl)c1)Nc1ccc(S(=O)(=O)O)cc1 1.03 µM, Cc1cc(NS(=O)(=O)c2ccc(NC(=O)Cc3ccc(Cl)c(Cl)c3)cc2)on1 0.517 µM, Cc1cc(NS(=O)(=O)c2ccc(NC(=O)Cc3ccc(Cl)cc3)cc2)no1 2.91 µM, Cc1cc(NS(=O)(=O)c2cccc(NC(=O)Cc3ccc(Cl)c(Cl)c3)c2)no1 18.3 µM, Cc1cc(N[S+](=O)([O-])c2ccc(NC(=O)Cc3ccc(Cl)nc3)cc2)no1 18.3 µM, Cc1cc(NS(=O)(=O)c2ccc(NCCc3ccc(Cl)c(Cl)c3)cc2)no1 16.3 µM, O=C(Cc1ccc(Cl)c(Cl)c1)Nc1ccc(S(=O)(=O)Nc2cncnc2)cc1 1.3 µM, Cc1cc(NS(=O)(=O)c2ccc(NC(=O)Cc3ccc(Cl)cc3Cl)cc2)no1 6.51 µM, Cc1cc(NS(=O)(=O)c2ccc(N(C)C(=O)Cc3ccc(Cl)c(Cl)c3)cc2)no1 1.3 µM, Cc1cc(NS(=O)(=O)c2ccc(NC(=O)Cc3ccc(C)c(F)c3)cc2)no1 8.19 µM, Cc1cc(NS(=O)(=O)c2ccc(NC(=O)Cc3ccc(Cl)c(Cl)c3)cc2)n(C)n1 1.83 µM, O=C(Cc1ccc(Cl)c(Cl)c1)Nc1ccc(S(=O)(=O)Nc2ccc(C(=O)O)cc2)cc1 0.919 µM, Cc1cc(NS(=O)(=O)c2ccc(NC(=O)Cc3ccc(Cl)c(C(F)(F)F)c3)cc2)no1 0.919 µM, O=C(Cc1ccc(Cl)c(Cl)c1)Nc1ccc(S(=O)(=O)Nc2cccc(C(=O)O)c2)cc1 1.03 µM, Cc1cc(NS(=O)(=O)c2ccc(NC(=O)CCc3ccc(Cl)c(Cl)c3)cc2)no1 16.3 µM, O=C(Cc1ccc(Cl)c(Cl)c1)Nc1ccc(S(=O)(=O)Nc2ccn[nH]2)cc1 0.73 µM, Cc1cc(NS(=O)(=O)c2ccc(NC(=O)Cc3ccc(Cl)c(Cl)c3)cc2)no1 0.517 µM, Cc1cc(NS(=O)(=O)c2ccc(NC(=O)Cc3ccc(Cl)c(F)c3)cc2)no1 1.03 µM, Cc1cc(N[S+](=O)([O-])c2ccc3cc(NC(=O)Cc4ccc(Cl)c(Cl)c4)ccc3c2)no1 6.51 µM, Cc1cc(NS(=O)(=O)c2ccc(C(=O)NCc3ccc(Cl)c(Cl)c3)cc2)no1 4.61 µM

Potency, inactive:
COc1ccc(CC(=O)Nc2ccc(S(=O)(=O)Nc3cc(C)on3)cc2)cc1OC, CCOC(=O)c1cccc(NS(=O)(=O)c2ccc(NC(=O)Cc3ccc(Cl)c(Cl)c3)cc2)c1, Cc1cc(NC(=O)c2ccc(NC(=O)Cc3ccc(Cl)c(Cl)c3)cc2)no1, COc1ccc(CC(=O)Nc2ccc(S(=O)(=O)Nc3cc(C)on3)cc2)cc1C, Cc1cc(NC(=O)c2csc(NC(=O)Cc3ccc(Cl)c(Cl)c3)n2)no1
